NPR1 antag: Natriuretic polypeptide receptor (hNpr1) antagonism - Primary qHTS; Potency, µM (titrated, usually from 46.3 µM), most hits filed as inhibitors; HEK293 hNpr1 GloSensor cGMP, ANP-stimulated luminescence; 76,000 tested, 1.6% active; AID 1347048, 2019; calls by dose curve; further: nearly all actives have a fitted effect of over 60% in size
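Compound pre-incubated 30 min at room temperature on GloSensor-loaded HEK293 cells stably carrying hNpr1 and the pGS-40F cGMP biosensor. Stimulation uses hNppA at 0.1 nM final; luminescence is taken at baseline and 20 min post-agonist.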
GPT2 inhibitor: Primary qHTS assay for inhibitors of Glutamate pyruvate transaminase 2 (GPT2); AID 1671188, 2021; Potency, µM (doses to about 57.7 µM), hits mostly inhibitors; 100,000 tested, 0.25% active; Recombinant GPT2, coupled pyruvate oxidase/HRP Amplex Red fluorescence; Alanine aminotransferase 2 (Homo sapiens), Q8TD30; active means well fitted inhibition curve with a large enough effect; inconclusive means small, poorly fitted or top-dose-only effect; further: nearly all actives have a fitted effect of over 60% in size
Target sequence (Q8TD30 whole entry, looked up): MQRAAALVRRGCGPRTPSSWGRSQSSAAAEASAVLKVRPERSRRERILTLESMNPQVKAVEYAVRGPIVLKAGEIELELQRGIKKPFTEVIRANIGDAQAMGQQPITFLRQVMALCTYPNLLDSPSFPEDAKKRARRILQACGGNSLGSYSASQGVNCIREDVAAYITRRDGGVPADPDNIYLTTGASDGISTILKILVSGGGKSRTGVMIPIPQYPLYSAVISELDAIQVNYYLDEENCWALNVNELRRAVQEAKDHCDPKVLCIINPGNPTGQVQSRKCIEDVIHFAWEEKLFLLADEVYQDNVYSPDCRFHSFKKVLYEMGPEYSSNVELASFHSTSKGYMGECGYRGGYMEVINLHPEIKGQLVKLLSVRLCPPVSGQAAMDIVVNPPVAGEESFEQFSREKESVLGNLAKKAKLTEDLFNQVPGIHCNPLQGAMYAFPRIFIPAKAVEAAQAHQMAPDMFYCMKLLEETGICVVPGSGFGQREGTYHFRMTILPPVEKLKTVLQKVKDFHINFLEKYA
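Inhibition is scored from Amplex Red fluorescence generated when pyruvate oxidase and HRP act on pyruvate released by GPT2. Reactions contain 10ng/uL enzyme, 250uM a-KG and 2mM L-alanine and run 30 min at room temperature.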
Numbers stand for hits; ! = a repeat was not active; [ ] = another dose, or the depositor's remark. The full list was thinned out, with hits kept by preference.

CN(C)c1cccc(C(=O)Nc2cccc(-c3nnc4n3CCCC4)c2)c1 was read as NPR1 antag inactive and GPT2 inhibitor inactive.
`Cc1ccsc1C(=O)N1CCC(N2C(=O)CCC2C(=O)NCc2cccnc2)CC1` (stereo not drawn) gave GPT2 inhibitor inactive.
Cc1ccc(NC(=O)Nc2ccc(C)n(CC(=O)N3CCC(C)CC3)c2=O)cc1 was read as NPR1 antag inactive and GPT2 inhibitor inactive.
For CN1C(=O)CC[C@]2(C(=O)NCc3cccc(C(F)(F)F)c3)CCCC[C@@H]12 the results were NPR1 antag inactive and GPT2 inhibitor inactive.
For CC(C)[C@@H]1CN(C(=O)c2cc(N3CCCCC3)ccc2Cl)C[C@H]1N(C)C the results were NPR1 antag inactive and GPT2 inhibitor inactive.
`COc1ccc(NC(=O)Nc2cccc(-c3ccc(N4CCC(C)CC4)nn3)c2)cc1OC` gave NPR1 antag 3.2µM and GPT2 inhibitor inactive.
For COc1ccccc1CCC(=O)NC1CCN(C(=O)c2cc3c(=O)[nH]c(C)cn3n2)CC1 the results were NPR1 antag inactive and GPT2 inhibitor inactive.
Screening CC(CNC1CCCCC1)OC(=O)c1ccccc1 (stereo not drawn) returned GPT2 inhibitor inactive.
For COc1ccccc1-c1ncc(CNc2ncncn2)s1 the results were NPR1 antag inactive and GPT2 inhibitor inactive.
`Cc1ccc(-n2nc(C)c([C@@H]3C=C[C@@H](NC(=O)NC(C)C)C3)c2C)cc1Cl` gave NPR1 antag 16µM and GPT2 inhibitor inactive.
`O=C(c1cc(-c2ccccc2)n[nH]1)N1CCc2c(nc(-c3ccccc3)[nH]c2=O)C1` gave NPR1 antag inactive and GPT2 inhibitor inactive.
`C[C@@H](NC(=O)c1ccccn1)c1onc(-c2ccc(Cl)cc2)c1C(=O)O` gave NPR1 antag inactive and GPT2 inhibitor inactive.
Screening CCOC(=O)c1ccc(NC2CCCCC2)c(N)c1 returned GPT2 inhibitor 3.5µM.
Cc1ccc(-c2cc(N3CCCN(C(=O)c4cccn4C)CC3)n[nH]2)cc1C was read as NPR1 antag inactive and GPT2 inhibitor inactive.
`COCc1nc(-c2ccc(OC3CN(C(=O)C(C)Oc4ccccc4)C3)cc2)no1` (stereo not drawn) gave NPR1 antag inconclusive and GPT2 inhibitor inactive.
For O=C(C1CCCN1C(=O)Cc1ccccn1)N1CCC(N2Cc3ccccc3C2=O)CC1 (stereo not drawn) the results were GPT2 inhibitor inactive.
`COCCNC(=O)c1nc2c(o1)CCN(Cc1ccc(OC)cc1)CC2` gave NPR1 antag inactive and GPT2 inhibitor inactive.
`O=C(c1cccc(F)c1)N1CCC2(CCCCO2)CC1` gave NPR1 antag inactive and GPT2 inhibitor inactive.
For COc1ccc(CNC(=O)Nc2cccc(-c3ccc(N4CCCCC4)nn3)c2)cc1 the results were NPR1 antag 8.9µM and GPT2 inhibitor inactive.
`CCn1cc(CN2CCCC23CCN(c2ccc(C(F)(F)F)cn2)CC3)c(C)n1` gave NPR1 antag inactive and GPT2 inhibitor inactive[11.5 µM].
Screening COc1ccccc1N1CCN(C(=O)c2cc3n(n2)CC(c2ccc(Cl)cc2)OC3)CC1 (stereo not drawn) returned NPR1 antag inconclusive and GPT2 inhibitor inactive.
Screening COc1ccc(-c2c(C(=O)NC3CCCCCC3)nc3sccn23)cc1 returned GPT2 inhibitor inactive.
Screening c1ccc(-c2noc(CC3CCOC4(CCN(Cc5cccnc5)CC4)C3)n2)cc1 (stereo not drawn) returned NPR1 antag inconclusive and GPT2 inhibitor inactive.
For Cc1cccc(C(=O)N2CCC(Cc3nc(C(C)C)no3)CC2)c1 the results were NPR1 antag inactive and GPT2 inhibitor inactive.
Screening COc1ccc2cc(C3CN(C(=O)c4cccc(CO)n4)CCO3)ccc2c1 (stereo not drawn) returned NPR1 antag inconclusive and GPT2 inhibitor inactive.
For Cc1cccc(C(=O)N2CCC(Cc3nc(-c4cnccn4)no3)CC2)c1 the results were NPR1 antag inactive and GPT2 inhibitor inactive.
For O=C(c1nc2cccnc2n(C2CC2)c1=O)N1CCN([S+](=O)([O-])c2cccc(C(F)(F)F)c2)CC1 the results were GPT2 inhibitor inactive.
Screening CNCC[C@H](Oc1cccc2ccccc12)c1cccs1 returned GPT2 inhibitor 9.7µM!.
Screening Cc1onc(-c2cnn(C)c2NCc2ccc(C#N)cc2)c1C(=O)Nc1ccccc1 returned NPR1 antag inactive and GPT2 inhibitor inactive.
CC1=NS(=O)(=O)N(C)C=C1C(=O)OCc1nc(C2CC2)no1 was read as NPR1 antag inactive and GPT2 inhibitor inactive.
Screening O=C(c1ccc(F)c(F)c1)N1CCCC(n2cc(-c3nc(-c4ccccc4)no3)nn2)C1 (stereo not drawn) returned NPR1 antag 11µM and GPT2 inhibitor inactive.
C#CCNC[C@@H]1C=C(C)[C@H](Cc2nnc(Cc3c[nH]c4ccccc34)o2)C[C@H]1C(C)C was read as NPR1 antag inactive and GPT2 inhibitor inactive.
Cc1ccc(-n2[nH]c(C)c(N=Nc3cccc(-c4cccc(C(=O)O)c4)c3O)c2=O)cc1C was read as GPT2 inhibitor 1.9µM.
OCC1(CN2CCCC2)CCN(Cc2ccccc2F)CC1 was read as NPR1 antag inactive and GPT2 inhibitor inactive.
Screening O=C(NCc1ccc2c(c1)OCO2)C1CCc2sc(C(=O)N3CCCCCC3)cc2C1 (stereo not drawn) returned NPR1 antag 22µM and GPT2 inhibitor inactive.
Screening Cc1nc(-c2ccc(OC3CCN(C(=O)NC4CCCCC4)C3)cc2)no1 (stereo not drawn) returned NPR1 antag inactive and GPT2 inhibitor inactive.
For O=C(Cc1c[nH]c2ncc(-c3cccc(Cl)c3)cc12)NCc1cccnc1 the results were NPR1 antag 35µM and GPT2 inhibitor inactive.
For O=C(NCc1ccccc1F)c1ccc2c(c1)CN(Cc1ccccc1F)CCO2 the results were GPT2 inhibitor inactive.
For Fc1ccc(Nc2cc3c(cn2)CN(Cc2ccccc2)CCN3)cc1 the results were NPR1 antag inactive and GPT2 inhibitor inconclusive.
Cc1ccc(CN2CCc3nc(C(=O)Nc4ccccc4)oc3CC2)cc1 was read as NPR1 antag 22µM and GPT2 inhibitor inactive.
`CN(Cc1cccnc1)c1ccc(-c2nc(COc3ccccc3)no2)cn1` gave NPR1 antag 10µM and GPT2 inhibitor inactive.
For O=C1N(CC2CCOCC2)CCOC12CCN([S+](=O)([O-])c1cccs1)CC2 the results were NPR1 antag inactive and GPT2 inhibitor inactive.
Screening CCC(O)c1cc2n(n1)CCN(C(=O)c1cn(-c3ccccc3)nn1)C2 (stereo not drawn) returned NPR1 antag inactive and GPT2 inhibitor inactive.
For CCCCNc1ncnc2c1CN(C1CCCNCC1)C(=O)CN2C (stereo not drawn) the results were GPT2 inhibitor inactive.
`COc1ccc(NC(=O)N[C@@H]2C=C[C@@H](c3c(C)nn(-c4ccc(C(C)C)cc4)c3C)C2)cc1` gave NPR1 antag inactive and GPT2 inhibitor inactive.
Screening CC(C)c1nncn1C1CCN(S(=O)(=O)c2ccc(Br)cc2)CC1 returned NPR1 antag inactive and GPT2 inhibitor inactive.
Screening CCOc1ccc(-c2cc3c(=O)n(CC(O)c4ccc(C(C)C)cc4)ccn3n2)cc1 (stereo not drawn) returned NPR1 antag inactive and GPT2 inhibitor inactive.
Nc1cc(C(=O)N2CCc3onc(-c4ccc(-c5ccccc5)cc4)c3C2)[nH]n1 was read as NPR1 antag 13µM and GPT2 inhibitor inactive.

Assay outcomes deposited in PubChem by National Center for Advancing Translational Sciences (NCATS).
